# IMPase cell inh: membrane-permeable compound that blocks inositol monophosphatase; inhibition (IP1 accumulation), % at 46.1 µM; 120,000 tested, under 10 active; CHO-M1 cells, IP1 accumulation, HTRF TR-FRET ratio; P97697; active means well fitted curve in the direction sought with a large enough effect in the signal ratio, not every such curve was filed as active; inconclusive means small, poorly fitted or top-dose-only effect, or a change in a side signal; inactive means no such curve, though single readings can be large or run the other way; the % refers to the signal ratio;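 further: cells stimulated with carbachol in lithium chloride buffer; plate controls were DMSO basal wells for no effect and reference inhibitor wells for full effect; higher means more IMPase inhibition seen as more IP1 and lower FRET ratio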
# Target sequence (P97697 whole entry, looked up): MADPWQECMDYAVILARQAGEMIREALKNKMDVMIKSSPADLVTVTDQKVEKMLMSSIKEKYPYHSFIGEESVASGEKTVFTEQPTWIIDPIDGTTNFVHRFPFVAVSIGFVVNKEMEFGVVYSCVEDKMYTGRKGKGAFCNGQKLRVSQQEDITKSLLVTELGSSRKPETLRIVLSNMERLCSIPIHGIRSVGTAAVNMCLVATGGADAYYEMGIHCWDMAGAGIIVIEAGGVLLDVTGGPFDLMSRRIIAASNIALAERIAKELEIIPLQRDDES
#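 CHO-M1 cells (CHO stably expressing M1 receptor), compound up to 46 uM final, stimulated with carbachol (50 uM as added) in buffer with 50mM LiCl, pH 7.4, 30 min at 37C. Cytosolic IP1 read by TR-FRET; AC50 from Hill fits.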
# IMPase Li inh: cell-permeable IMPase inhibitors with lithium potentiation; CHO-M1 cells, IP1 TR-FRET (IP-One), carbachol + lithium; Potency, µM (doses to about 59.4 µM), for inactives: at the top dose activity, negative = IMPase inhibition, most hits filed as inhibitors; 210,000 tested, 0.35% active; active means well fitted curve in the direction sought with a large enough effect; inconclusive means small, poorly fitted or top-dose-only effect, or another doubt; inactive means no such curve, though single readings can be large; an effect the other way counts as inactive or inconclusive;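 further: IP1 builds up when IMPase is blocked and the TR-FRET signal falls; potency means the concentration at half of the fitted maximal effect; plate controls were basal vehicle for no effect and high inhibitor control for full effect; nearly all actives have a fitted effect of over 50% in size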
#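 Test compounds were applied to CHO-M1 cells previously cultured for 16–30 h at 2000 per well. A small lithium amount accompanied them; after 30 min at 37C, IP1 was quantified by TR-FRET.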
# PNC assembly inh: perinucleolar compartment assembly inhibition. PC3M PTB-GFP, PNC prevalence imaging, 16 h; stronger effect = lower value. 140,000 tested, 3.1% active. activity change (PNC), negative = inhibition, % at 10 µM. AID 2417;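 active means readout at or below -70, meaning at least 70% loss of cells showing the perinucleolar compartment, a nuclear body marking cancer cells; inconclusive means readout between -30 and a set limit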;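 further: plate controls were DMSO wells for no effect and camptothecin positive control wells for full effect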
#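 Read-out is percentage of cells bearing a perinucleolar compartment, from automated 20x imaging of fixed, Hoechst-stained PC3M PTB-GFP cells. Cells were seeded 4 h, then exposed 16 h to compound (23 nl of library stock) in duplicate plates.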
# ALOX12 inhib: 12-hLO (ALOX12) enzyme inhibition; purified 12-hLO, xylenol orange hydroperoxide absorbance; Potency, µM (highest dose often 57.1 µM), for the others: top-dose activity change, negative = inhibition, usual class: inhibitors; 150,000 tested, 0.12% active; active means well fitted curve in the direction sought with a large enough effect; inconclusive means small, poorly fitted or top-dose-only effect, or another doubt; inactive means no such curve, though single readings can be large; an effect the other way counts as inactive or inconclusive; further: potency means the concentration at half of the fitted maximal effect; nearly all actives have a fitted effect of over 55% in size
#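 Lipoxygenase turnover measured by absorbance at 573 and 405 nm after Fe-XO development. Human 12hLO 150 nM, arachidonate 40 uM, pH 7.0 Hepes buffer with detergent; 15 min compound preincubation, 30 min reaction.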
# ALDH1A1 inh: inhibitors of human aldehyde dehydrogenase 1A1 | Potency, µM (highest dose often 75.3 µM), for inactives: at the top dose activity, negative = inhibition, actives largely listed as inhibitors | 220,000 tested, 7.3% active | P00352 | Purified ALDH1A1, NADH fluorescence, propionaldehyde substrate;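 further: potency means the concentration at half of the fitted maximal effect; plate controls were no enzyme wells and a reference inhibitor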
# HPGD block: blocks human HPGD enzyme activity. P15428. Potency, µM, inactives show at the highest dose activity change, negative = inhibition, actives largely listed as inhibitors. 150,000 tested, 4.3% active. purified HPGD, NADH fluorescence kinetic, PGE2 substrate. AID 894; further: potency means the concentration at half of the fitted maximal effect
# Target sequence (P15428 whole entry, looked up): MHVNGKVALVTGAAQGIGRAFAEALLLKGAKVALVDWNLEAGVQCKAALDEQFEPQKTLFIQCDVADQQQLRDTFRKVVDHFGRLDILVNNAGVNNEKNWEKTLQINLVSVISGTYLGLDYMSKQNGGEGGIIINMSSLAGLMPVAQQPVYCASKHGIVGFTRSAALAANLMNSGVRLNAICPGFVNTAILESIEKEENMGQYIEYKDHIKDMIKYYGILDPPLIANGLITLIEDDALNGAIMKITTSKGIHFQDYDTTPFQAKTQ
#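 NADH formation kinetics: reaction with 30 uM PGE2 and 1 mM NAD+ (final), 20 nM enzyme, Tris-HCl pH 8 with Tween 20, after 15 min compound preincubation at room temperature. Fluorescence change, last versus first of five reads.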
# The depositor's hits bear a star; ? = inconclusive; / = no result shown; [ ] = another dose, or the depositor's remark. A selection: hits, their analogues and other compounds. The true share with any hit is near 11%. Unless noted, the call rests on the fitted dose curve; in most records, active means well fitted inhibition curve with a large enough effect (not every such curve was filed as active); inconclusive means small, poorly fitted or top-dose-only effect, or another doubt; inactive means no such curve, though single readings can be large or run the other way. Unless noted, on the % scale 0 is the no-effect control and ±100 the full control effect.
SMILES,IMPase cell inh,IMPase Li inh,PNC assembly inh,ALOX12 inhib,ALDH1A1 inh,HPGD block
CCN(CC)C(=O)c1sc(N)c(C(=O)OC(C)C)c1C,0,8%,21,-2%,?,20µM*
COc1ccc(OC)c(NC(=O)CSc2ccc3nnc(-c4cccnc4)n3n2)c1,/,1%,/,/,5%,/
CCN(CC)S(=O)(=O)c1ccc(-c2nnco2)cc1,-3,2%,-100*,-4%,-2%,-10%
COc1ccc2c(C(=O)CN(C)C3CCCCC3)c[nH]c2c1,-4,-5%,-100*,-4%,?,-15%
COc1ccc(NC(=O)c2ccccc2[N+](=O)[O-])cc1,-7,4%,-1,-2%,-12%,-10%
COC(=O)C1CCN(S(C)(=O)=O)CC1,0,1%,-100*,2%,-9%,-8%
Oc1ccc2ccccc2c1/C=N/Nc1ccccc1,-1,1%,62,-4%,18µM*,?
S=C(NC1CCCCC1)NC1CC2CCC(C1)N2Cc1ccccc1 (centres undefined),/,18%,/,/,?,/
C=CCOC(=O)C1=C(C)NC(SCC(=O)Nc2nccs2)=C(C#N)C1c1ccc(Cl)cc1 (centres undefined),-2,19%[38.3 µM],6,-14%,?,-28%
Cc1ccc(S(=O)(=O)Nc2cc(C(=O)N3CCOCC3)ccc2N2CCCCC2)cc1,-3,2%[38.3 µM],12,3%,?,0%
CCOc1ccc(C(C)=O)cc1N1C(=O)C2C(C1=O)C1C=CC2C12CC2 (centres undefined),2,14%[38.3 µM],16,3%,-14%,-11%
COc1cc2c(c(OC)c1OC)C(c1ccccc1C)CC(=O)O2 (centres undefined),/,2%,/,-4%[0.00818 µM],?,-27%
CCCC(=O)N1CCN(c2ccc([N+](=O)[O-])cc2Cl)CC1,/,10%,-24,-2%,?,-7%
COc1cccc(C2C(C(=O)c3cccs3)=C(O)C(=O)N2c2cc(C)on2)c1 (centres undefined),?,10µM*,31,-2%,-7%,-25%
O=C(NCc1ccco1)c1cnccn1,0,-2%[38.3 µM],?,4%,28µM*,-17%
CCOC(=O)N1CCN(C(=O)CSCc2nc(-c3ccccc3C)oc2C)CC1,-1,-22%[38.3 µM],-29,1%,?,-11%
CN[C@@H]1[C@H](O[C@H]2[C@@H](O[C@@H]3[C@@H](O)[C@@H](O)[C@@H](N=C(N)N)[C@@H](O)[C@@H]3N=C(N)N)O[C@@H](C)[C@]2(O)CO)O[C@H](CO)[C@@H](O)[C@@H]1O,-1[20.6 µM],-3%,/,0%[25.6 µM],7%[20.9 µM],-4%
CCCc1nn(C)c2c1C(c1cccnc1)C(C#N)=C(N)O2 (centres undefined),-8,27%[38.3 µM],-1,3%,11%,-7%
CCOC(=O)c1c(NC(=O)Cn2cnc3sc(C)c(-c4ccccc4)c3c2=O)sc(C)c1C,/,3%,7,-7%,?,?
O=C(c1ccc(Cl)cc1)c1oc2ccccc2c1CS(=O)c1ccc(Cl)cc1 (centres undefined),4,26%[38.3 µM],?,-29%,4µM*,-18%
COc1ccc(C(=O)N/C(=C\c2cccc([N+](=O)[O-])c2)C(=O)Nc2cccc(C(=O)O)c2)cc1,/,-6%,/,/,13µM*,/
Oc1c(Cl)cccc1C=Nc1cc(C(F)(F)F)ccc1N1CCCC1,-1,1%[38.3 µM],6,-24%,2%,16µM*
Cn1c(=O)[nH]c(=O)c2c1nc(Br)n2CCSc1nnnn1-c1ccccc1,2,7%[38.3 µM],-19,-5%,-3%,-7%
CCOC(=O)c1ccc(N2C(=O)CC(N3CCN(Cc4ccccc4)CC3)C2=O)cc1 (centres undefined),0,16%[38.3 µM],5,5%,28µM*,-4%
CN1CCc2c(sc(N)c2C(N)=O)C1,2,-6%,3,0%,?,?
O=C(O)C1(O)CC(O)C(O)C(O)C1 (centres undefined),/,3%,/,6%,-6%,-5%
C[C@H]1/C=C\CC(=O)OC[C@H](C)C(=O)N2CCC[C@@H]2C(=O)OC1,/,/,/,/,12%[13.5 µM],/
CCc1nc(NCCCCCO)c2nnn(Cc3ccccc3F)c2n1,10,22%[38.3 µM],-2,-4%,1.4µM*,-7%

# High-throughput results deposited in PubChem by National Center for Advancing Translational Sciences (NCATS).
